Source: the supplement of paper PMC11417369
The full ranking holds about 25,000 sequences; the median of “ln(normalized median fluorescence intensity)” is about 6.7, and the highest 2% start at about 10. Only a selection was taken, and the highest values are over-represented in it overall.

tested on: PfHDP1 homeodomain (GST-tagged); assay: gcPBM binding intensity (ln(normalized median fluorescence intensity)); higher = stronger DNA binding
Method in brief: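 Alexa488 anti-GST antibody, scanned at 488 nm, detected GST-tagged P. falciparum DNA-binding domains that had been expressed in E. coli and incubated for 1 h on an Agilent 4 × 180k array. The array carried primer-extended double-stranded 36-bp intergenic genomic probes and negative controls. Binding intensity is the highest Masliner-normalised natural-log median intensity across replicate spots of either orientation of each probe.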

| Sequence | gcPBM binding intensity (ln) |
| --- | --- |
| CAATTTATTATATATGTGCACATATAATTTTACAAA | 10.4 |
| TATATAATATAATGTAGTACATGTTTTATTTTTTAC [XGTACX_site7735] | 6.4 |
| ATATATTATGGGTGTGCACACAATATTTATATGTTC [CACACA_site2270] | 10.9 |
| TACATTTTTATTTTTACACACATATTTATTTATATA [CACACA_site6609] | 7.06 |
| TTACATACAATTGGTGTGCACATATATATATATATA | 10.3 |
| AAAAAAAAAAAATGTGTGCACATTATTTCAACTTAA | 10 |
| AAAAAATAAAAAGATACACACATATGTATAATATAC [CACACA_site1496] | 6.83 |
| AATCTAATTAAAATCACACATATATTCGTCGTAATA [CACACA_site5855] | 6.05 |
| TATAATGTATGTAGTGCACACCTCTATAATATATTA [CACACA_site8560] | 9.5 |
| TATATATATATATATTGTACTTTATTTTATATATTC [XGTACX_site5697] | 9.11 |
| CCTAGAAAAAAGAACTGTACATATATATATAAATAT [XGTACX_site1680] | 6.65 |
| ATTAAGTACTAAAAAGTGCAGTTCGGTACTGTGCTT [GTGCAC_site9755] | 6.42 |
| ATAATATTCGAGTGTGCACACAAACATACATATATA [CACACA_site3396] | 11.1 |
| TTCAAAACTTAAAATCGTACAAGACAATTATTATAT [XGTACX_site6626] | 6.32 |
| AAATAGTTGTTATGGGTGCAAACCACATATATATAA [GTGCAC_site9428] | 8.79 |
| AACACTTTAATTTATGCACACATATGGAACAACAGC [CACACA_site8241] | 10.2 |
| TTAATTTATTTATGCACACATATATAATTACCCATA [CACACA_site682] | 10.7 |
| TGCAAAAAATTCCACACACACACACGCATATAAATA [CACACA_site6696] | 6.72 |
| ATATATATATAGTGCACACTTAAGAATATAAAGAGG [CACACA_site1151] | 10.7 |
| AAACGAGAACATAATAAATACATAAATAAATAAATA [GTGCAC_negctrl_site433] | 6.43 |

| Sequence | gcPBM binding intensity (ln) |
| --- | --- |
| TAGTATGATAACTTGGGTACATAAATATGGAGTATC [XGTACX_site1296] | 6.81 |
| TAAAAAATTAATAAAGTGCATAAATATTACAATATT | 7.68 |
| ATTTATATTAAAAGTGTGCACTTTTTTTTTTTTTTT | 8.1 |
| TTCAAAAAAGGAAAGTTGCACTTGATACGCTTATTA [GTGCAC_site9411] | 7.38 |
| AAAAATTAAATAAATTTACACACTAATAATTACATA [CACACA_site8260] | 6.3 |
| AAAAAAAAATCAAAATGTACTTATTTTTATAATAAT [XGTACX_site4712] | 6.31 |
| TTTAGTTTTTATATAGCACACATATTGTGATTATGT [CACACA_site8316] | 6.82 |
| TATAATATTTGGTGCACACAAATTAACAACTGTTTA [CACACA_site3742] | 10.8 |
| AAATAAAAGGTTGAGAGTACATTTTTGTGTATGTAT [XGTACX_site5547] | 6.49 |
| AAAAAAAAAATGAGCACACATAAATAAAAACAAACA [CACACA_site1573] | 7.39 |
| TTAATATATTATCTGGTGCATAAACACGTTATACCT | 10.6 |
| TTTGTTCTTTTTGAAGTGCACTGAAATATAACAAAA | 10.9 |
| ATATTTTATTTAATTACACACAATATTGCAATTTGT [CACACA_site669] | 8.74 |
| AAATTCATAAAAATATTTTATAATTATATATAGAAT [TGCATGCA_negctrl_site343] | 6.34 |
| TTATATTAATTTTGTTGTACTATTTGTGCATTAAAT [XGTACX_site4790] | 10.8 |
| AATATAAATATTAAAACACACATAAAAAGATTATTA [CACACA_site1764] | 6.29 |
| AAACATTAAAATAACTCACACATTTTTCTAGTCTTC [CACACA_site4612] | 6.19 |
| ATTTTCTTTCTATGCACACGCACGTATTTGCACCCA [CACACA_site3350] | 10.9 |
| ATAACCTAATAATACACACACATGAATATATATAAT [CACACA_site4689] | 7.17 |
| AATATAACTTTTTGCACACTTAATTTTTTTTTTTAA [CACACA_site3365] | 10.6 |

| Sequence | gcPBM binding intensity (ln) |
| --- | --- |
| CTTATGTGCATACCTACACACTTACAGATATATATA [CACACA_site5622] | 9.61 |
| AATTATGCACAAATCACACATATAAAATAAAAAGTG [CACACA_site4474] | 11.1 |
| TAAGTGCATGAGATATGTACATATATAAAATATATA [XGTACX_site3294] | 9.2 |
| TTTCTTCGAAATAGAACACTTGTGCAAAATAAGCAA [XGTACX_negctrl_site361] | 11.2 |
| TTAACCTTTTGATATTGTACCCATAATCTAATACAA [XGTACX_site769] | 6.47 |
| TATATATATATATGAGTGCATATGTGTAATATAAAA | 9.65 |
| AATTAGACATAATATACACACATATATTATATATAT [CACACA_site2691] | 6.91 |
| ATATATATATATAATGCACACATTATGAATTATGTA [CACACA_site3384] | 10.8 |
| GAAATAATTTCATATACACACATATACATACATACA [CACACA_site1358] | 7.13 |
| ATTCTATTATCCTTTGCACACAAAATAAATGAAAAA [CACACA_site3030] | 9.63 |
| TACAGATATTATTGCACACATATAAAATACCCCCAA [CACACA_site6014] | 10.4 |
| CCTCTTAATATGTGCACACTAAATTATAACATAATT [CACACA_site3259] | 11.3 |
| AAATAATTATTTATCACACATATGTATTTATATATA [CACACA_site4589] | 6.66 |
| CCATTAAGACACATTGCACACGTGCACCCATAGAAA [CACACA_site4388] | 10.2 |
| TATTTATAGATATATACACACATATACATATTGTTT [CACACA_site7611] | 6.63 |
| ATTAGTATATTTCTCTGTACTTACATTAAAATATAA [XGTACX_site2217] | 6.41 |
| TTTTTTATTATTATGTGTACGAATATGTGCATATAA [XGTACX_site1364] | 9.93 |
| TAGACAAAATATAATGCACACTATTATTTTTATTTA [CACACA_site5508] | 10.4 |
| ATGATATATTTAATAGTGCACTAATTAAAATTATTA [GTGCAC_site9418] | 10.8 |
